Results filed as inconclusive are left out. Calls of active or inactive are those of the source. Calls come from the whole dose curve; as a rule, active = well fitted cell-killing curve with a large enough effect; inconclusive = small, poorly fitted or top-dose-only effect; inactive = flat fitted curve, though single readings scatter.
Assay: Cell Viability - LYMP2-012 (AID 982);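 note: cellular ATP by luciferase luminescence where a drop means cytotoxicity; cells exposed to compound for one day before reading; nearly all actives have a fitted effect of over 55% in size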
Details: LYMP2-012 lymphoblastoid cell viability qHTS; series mostly up to 92.2 µM
Excerpt: NIH Chemical Genomics Center [NCGC]
NIH Molecular Libraries Screening Centers Network [MLSCN]
National Institutes of Environmental Health Sciences [NIEHS]
National Toxicology Program [NTP]
We have developed a 1536-well cell-based assay for quantitative high throughput screening (qHTS) against a number of cell lines to determine in vitro cytotoxicity of small molecules. This particular assay uses a human lymphoblastoid cell line (LYMP2-012) purchased from Coriell Institute for Medical Research.
NCGC Assay Protocol Summary:
The CellTiter-Glo luminescent cell viability assay (Promega) is a homogeneous method to measure the number of viable cells in culture. The end point readout of this assay is based on quantitation of intracellular ATP, an indicator of metabolic activity, using the luciferase reaction. Luciferase catalyzes the oxidation of beetle Luciferin to oxyluciferin and light in the presence of ATP. The luminescent signal is proportional to amount of ATP present.
Using the CellTiter-Glo luminescent cell viability assay, the amount of cellular ATP was measured in the lymphoblastoid cell line with complete culture medium following compound treatment for 24 hours. The assay was performed in opaque white Kalypsys 1536-well plates. In the screen, tetraoctylammonium bromide was used as positive control. Library compounds were measured for their ability to cause acute toxicity in the cell line, as reflected by a decrease in intracellular ATP levels, in a concentration-dependent manner. […] AC50 values were determined from concentration-response data modeled with the standard Hill equation.
qHTS protocol for CellTiter Glo lymphoblastoid cellular assay
[Step] [Parameter] [Value] [Description]
1. Reagent; 5 uL; 2500 lymphoblastoid cells/well
2. Time; 5 hr; 37 C incubation
4. Controls; 23 nL; Tetraoctylammonium bromide 6.4pM to 92 uM
5. Time; 24 hr; 37 C incubation
6. Reagent; 5 uL; CellTiter Glo reagent
7. Time; 30 min; Room Temperature
8. Detection; Luminescence; Viewlux plate reader
Keywords: cell viability, cytotoxicity, lymphoblastoid cell line, luminescence, NTPHTS, NTPHTS_NCGC, NIEHS, DSSTox, MLSMR, MLSCN, NIH Roadmap, qHTS, NCGC

| Structure (SMILES) | outcome |
| --- | --- |
| Oc1ccc(Cl)cc1 | inactive |
| O=P1(N(CCCl)CCCl)NCCCO1 (stereo unspecified) | inactive |
| C[C@]1(O)CC[C@H]2[C@@H]3CCC4=CC(=O)CC[C@]4(C)[C@@]3(F)[C@@H](O)C[C@@]21C | inactive |
| COc1cc(OC)c(OC)cc1C=O | inactive |
| NCCc1ccc(O)cc1 | inactive |
| C[C@]12CCC(=O)C=C1CC[C@@H]1[C@@H]2CC[C@]2(C)C(=O)CC[C@@H]12 | inactive |
| CCCC(C)(COC(N)=O)COC(N)=O | inactive |
| CCC(C)(C)c1ccc(O)cc1 | inactive |
| Nc1ccccc1C(=O)O | inactive |
| CC(C)NC(C)C | inactive |
| COP(=S)(OC)Oc1ccc(SC)c(C)c1 | inactive |
| CCOC(=O)CC(SP(=S)(OC)OC)C(=O)OCC (stereo unspecified) | inactive |
| Nc1ccccc1 | inactive |
| CC(C)c1cccc(C(C)C)c1O | inactive |
| Clc1ccc(C(c2ccc(Cl)cc2)C(Cl)(Cl)Cl)cc1 | inactive |
| COC(=O)C(c1ccccc1)C1CCCCN1 (stereo unspecified) | inactive |

Reference: PubChem BioAssay (NCATS)
